This is an account of results in PubChem BioAssay (EPA / NIEHS).

Assay [1] is described as follows: TOX21_p53_BLA_p2_viability: Viability Assessment in the Tox21 HCT-116 p53 Agonism Beta-lactamase Assay, Phase 2 (AID 2283591).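 Also: compound exposure lasted 16 h at 37 °C; actives lower the ATP signal meaning cytotoxicity.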 An outline of the steps:
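Cytotoxicity readout: CellTiter-Glo ATP luminescence, 30 min at room temperature, after the beta-lactamase read. Cells were HCT116 exposed 16 h at 37C to compounds pin-transferred at 217-fold dilution from DMSO stocks.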

Assay [2] addresses Cellular tumor antigen p53 (Homo sapiens) (UniProt P04637). Nature of the assay: TOX21_p53_BLA_p2_ratio: Tox21 HCT-116 p53 Agonism Beta-lactamase Assay, Ratio, Phase 2 (AID 2283592). The procedure, abridged:
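HCT116 p53-bla; 4000 cells/well; 5 h pre-incubation; cpd in DMSO, 217-fold dilution; 16 h 37C/5% CO2; CCF4-AM 2 h RT; Ex 405, Em 460/530 ratio; DMSO = baseline; positive fitting direction.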

The target is the same in assay [3]. Nature of the assay: TOX21_p53_BLA_p3_ratio: Tox21 HCT-116 p53 Agonism Beta-lactamase Assay, Ratio, Phase 3 (AID 2283596). The procedure, abridged: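 HCT116 p53-bla cells (4000/well) given compound in DMSO (217-fold dilution) after 5 h, incubated 16 h at 37C. CCF4-AM substrate 2 h at room temperature; 460/530 nm emission ratio, gain fitted against DMSO.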
The nature of assay [4]: TOX21_p53_BLA_p4_viability: Viability Assessment in the Tox21 HCT-116 p53 Agonism Beta-lactamase Assay, Phase 4 (AID 2283597).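 Also: hits lower the luminescence signal meaning cytotoxicity.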 The procedure, abridged:
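Cells plated, 5 h pre-incubation; DMSO compounds pinned (217-fold dilution); 16 h, 37C/5% CO2; CCF4-AM 2 h RT; CellTiter-Glo 30 min RT; luminescence read.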

The nature of assay [5]: TOX21_p53_BLA_p5_viability: Viability Assessment in the Tox21 HCT-116 p53 Agonism Beta-lactamase Assay, Phase 5 (AID 2283600). The procedure, abridged:
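4000 cells/well; 5 h pre-incubation; DMSO compounds pin-transferred, 217-fold dilution; 16 h, 37C/5% CO2; CCF4-AM 2 h RT; CellTiter-Glo 30 min RT; luminescence.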

Assay [6] deals with Cellular tumor antigen p53 (Homo sapiens) (UniProt P04637). The assay is described as follows: TOX21_p53_BLA_p4_ratio: Tox21 HCT-116 p53 Agonism Beta-lactamase Assay, Ratio, Phase 4 (AID 2283601). The procedure, abridged: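 Signal is the blue/green (460nm/530nm) ratio of cleaved versus uncleaved CCF4-AM substrate, read after 2 h substrate loading. Cells were HCT116 carrying the p53-responsive beta-lactamase reporter, dosed 16 h at 37C, 5% CO2; CellTiter-Glo measured in parallel.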
Chain of Cellular tumor antigen p53 (Homo sapiens) (P04637 whole entry, looked up): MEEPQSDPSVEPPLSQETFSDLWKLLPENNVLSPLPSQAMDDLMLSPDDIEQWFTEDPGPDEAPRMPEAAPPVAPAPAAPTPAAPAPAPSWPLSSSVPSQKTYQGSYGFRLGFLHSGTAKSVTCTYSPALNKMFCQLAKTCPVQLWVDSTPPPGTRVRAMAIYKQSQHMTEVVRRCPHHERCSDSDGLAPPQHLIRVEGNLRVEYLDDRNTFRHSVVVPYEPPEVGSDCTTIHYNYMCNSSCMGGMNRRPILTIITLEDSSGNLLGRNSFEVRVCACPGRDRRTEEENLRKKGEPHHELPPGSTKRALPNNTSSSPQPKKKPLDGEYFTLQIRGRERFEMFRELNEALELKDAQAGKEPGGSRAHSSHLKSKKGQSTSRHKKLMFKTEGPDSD

Assay [7] has the same target. The assay is described as follows: TOX21_p53_BLA_p5_ratio: Tox21 HCT-116 p53 Agonism Beta-lactamase Assay, Ratio, Phase 5 (AID 2283599). The procedure, abridged:
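Beta-lactamase reporter ratio (blue 460 nm over green 530 nm, 405 nm excitation) after 2 h CCF4-AM loading, in HCT-116 cells exposed 16 h at 37 C to compounds pinned at 217-fold dilution. Increases relative to DMSO baseline scored.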

Each structure is given as a SMILES string. Records with an inconclusive call do not appear. Active and inactive are the calls of the source. The calls were made as follows: active = hit-call score of the fitted dose curve at least 0.9, where 1 is the maximum; inconclusive = response in the unintended direction; inactive = score below 0.9.

Consider `OC[C@H]1O[C@@H](n2cnc3c2NC=NC[C@H]3O)C[C@@H]1O`, for which the call in assay [1], in assay [2], in assay [3], in assay [4], in assay [5] and in assay [6] was inactive.
As to `CNCCc1ccccn1`, the compound was classed as inactive in assay [1], in assay [2], in assay [3], in assay [4], in assay [5] and in assay [6].
As to `CNC(=O)OCc1cccc(COC(=O)NC)n1`, the result in assay [1], in assay [2], in assay [3], in assay [7] and in assay [5] was inactive.
As to `CCCCS`, the outcome in assay [1], in assay [2], in assay [3], in assay [7] and in assay [5] was inactive.
On to `O=C(O)c1ccc(OCCn2ccnc2)cc1`, for which the result in assay [1], in assay [2], in assay [3], in assay [4], in assay [5] and in assay [6] was inactive.
For the compound `C1CCC2OC2C1` (stereo unspecified), the result in assay [1], in assay [2], in assay [3], in assay [4], in assay [5] and in assay [6] was inactive.
For the compound `Nc1ccc(S(=O)(=O)Nc2ccnn2-c2ccccc2)cc1`, the compound was called inactive in assay [1], in assay [2], in assay [3], in assay [4] and in assay [6].
Take `CCCCCCCCCCCCCCCC(=O)OC[C@@H](COP(=O)([O-])OCC[N+](C)(C)C)OC(=O)CCCCCCCCCCCCCCC`: the call in assay [1], in assay [2], in assay [3], in assay [4] and in assay [6] was inactive.
In the case of `O=c1[nH]c2cc(C(F)(F)F)c(N3CCOCC3)cc2n(CP(=O)(O)O)c1=O`, the call in assay [1], in assay [2], in assay [3], in assay [4] and in assay [6] was inactive.
Regarding `CCOC(=O)CC(=O)c1cc(F)c(Cl)nc1Cl`, the call in assay [1], in assay [2], in assay [3], in assay [4], in assay [5] and in assay [6] was inactive.
In the case of `NS(=O)(=O)c1cc(Cl)c(Cl)c(S(N)(=O)=O)c1`, the compound was classed as inactive in assay [1], in assay [2], in assay [3], in assay [7] and in assay [5].
On to `C[C@@H]1C[C@H]2[C@@H]3CCC4=CC(=O)C=C[C@]4(C)[C@@]3(F)[C@@H](O)C[C@]2(C)[C@@]1(O)C(=O)COC(=O)c1cccc(S(=O)(=O)O)c1`, for which the result in assay [1], in assay [2], in assay [3] and in assay [7] was inactive.
For the compound `NCC[C@H](O)C(=O)N[C@@H]1C[C@H](N)[C@@H](O[C@H]2O[C@H](CN)CC[C@H]2N)[C@H](O)[C@H]1O[C@H]1O[C@H](CO)[C@@H](O)[C@H](N)[C@H]1O`, the outcome in assay [1], in assay [2], in assay [3], in assay [4] and in assay [6] was inactive.
On to `Cc1cn[nH]c1`, for which the compound was classed as inactive in assay [1], in assay [2], in assay [3], in assay [7] and in assay [5].
Regarding `Oc1ccc(C2(c3ccc(O)cc3)CC3CC2C2CCCC32)cc1` (stereo unspecified), the AC50 in assay [1] was 64.1 µM (active); in assay [2], 82.8 µM (active); in assay [4] it was 55.4 µM (active); in assay [6] it was 83.1 µM (active). In addition, the result in assay [3] was inactive.
For `O=S(=O)(O)CCO`, the result in assay [1], in assay [2], in assay [3], in assay [4], in assay [5] and in assay [6] was inactive.
As for `CC(C)(C)NCCNC(C)(C)C`, the outcome in assay [1], in assay [2], in assay [3], in assay [4], in assay [5] and in assay [6] was inactive.

In general, AC50 refers to the concentration at which the activity in the assay is half-maximal.
